Experiment [1] in a line: qHTS to identify inhibitors of the type 1 interferon - major histocompatibility complex class I in skeletal muscle: primary screen against the NCATS Pharmaceutical Collection (AID 1347407). In short, it runs like this: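 Luminescence from HiBiT-tagged endogenous HLA-B*08:01 served as the read-out of IFN-beta-induced MHC class I in CRISPR-engineered C25cl48 myoblasts. Cells received 4 ng/ml IFN-beta plus compound (high final 46 uM, […]) for 24 h.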

Experiment [2] is described as follows: qHTS to identify inhibitors of the type 1 interferon - major histocompatibility complex class I in skeletal muscle: primary screen against the NCATS Mechanism Interrogation Plate v5.0 (MIPE) Libary (AID 1347411). Note: nearly all actives have a fitted effect of over 65% in size. In short, it runs like this:
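Immortalized human myoblasts (C25cl48) with HiBit knocked into endogenous HLA-B*08:01 were stimulated with 4 ng/ml IFN-beta and given compounds in 11-point 1:3 titration from 46 uM. After 24 h at 37 C, lytic HiBiT luminescence was read.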

Experiment [3] has as its target Protein phosphatase 1D (Homo sapiens) (UniProt O15297). Put plainly: RapidFire Mass Spectrometry qHTS Assay for Modulators of WT P53-Induced Phosphatase 1 (WIP1) (AID 1347424).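 Note: amount of dephosphorylated VEPPL-S-QETFS peptide product formed by WIP1; series mostly up to about 63 µM.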 In a few lines: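 10 nM WIP1 + cpd, 1 h RT; + 2 uM VEPPL-pS-QETFS, 5 min RT; stop 0.5% formic acid; labelled product standard 1 uM; RapidFire MS. Buffer 50 mM Tris pH 7.5, 30 mM MgCl2, 1 mM TCEP.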
For orientation: In qHTS, concentration-response curves come from the screen itself.

Experiment [4] has the same target. Description: Rhodamine-PBP qHTS Assay for Modulators of WT P53-Induced Phosphatase 1 (WIP1) (AID 1347425). In a few lines:
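5 nM WIP1 + 10 uM Rh-PBP, 50 mM Tris pH 7.5, 30 mM MgCl2, 1 mM TCEP, 0.1 mM EGTA, BSA; cpds pinned, 1 hr RT; + 10 uM phosphopeptide; fluorescence 1-min reads x 11 min; delta = f1 - f0.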

The nature of experiment [5]: Primary qHTS for inhibitors of La Crosse Virus (LACV) - induced cell death in SH-SY5Y cells (AID 1508616).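 Note: top concentration of the series differs between compounds; higher means more rescue of cells from virus-induced death.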 In short, it runs like this: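 SH-SY5Y cells (6000/well) plated 24 h, then given compounds by pin transfer and LACV at 0.01 MOI for 6 days at 37C. Viability measured by ATPLite luminescence, normalized to infected DMSO and uninfected DMSO.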
The target in experiment [6] is Calcium and integrin-binding protein 1 (Homo sapiens) (UniProt Q99828). Description: Primary qHTS for Identification of Calcium Integrin Binding Protein 1 (CIB1) Competitor (AID 1508620).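 Note: GST tagged CIB1 binding a fluorescein labelled alphaIIb integrin peptide tracer; top concentration of the series differs between compounds.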 In short, it runs like this: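 CIB1-GST (1 uM final) and compound incubated 15 min at room temperature before adding FITC-alphaIIb peptide tracer (100 nM final). Competition for binding read by fluorescence polarization (ex 480, em 540) after another 15 min at room temperature.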

Experiment [7] can be described thus: HepG2 cells viability qHTS for Zika virus inhibitors (AID 1347168). In short, it runs like this:
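Compounds were tested in concentration series on cells grown in DMEM containing 4% FBS. After 24 to 48 hours, cellular ATP was measured by luminescence with CellTiter Glo.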

Experiment [8] can be described thus: Tertiary RLuc qRT-PCR qHTS assay for Zika virus inhibitors (AID 1347169). Note: nearly all actives have a fitted effect of over 55% in size. Note: potency is the fitted concentration of half-maximal effect. In a few lines:
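Vero, 1,000 cells/well, o/n 37 C; cpd pinned in DMSO; ZIKV-RLuc Cambodian, MOI 1-2, 48-72 h 37 C; live-cell RLuc substrate, lum read at 1-1.5 h.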
Background: In qPCR the cycle at which signal appears reflects the starting amount.

The structures appear in SMILES notation. Where “and” joins values, the source holds several entries; their conditions need not be identical. Identical values can stand only once. Records with an inconclusive call do not appear. Values without a mark were called inactive. Calls of active or inactive are those of the source. Calls come from the whole dose curve; as a rule, active = well fitted curve in the direction sought with a large enough effect; inconclusive = small, poorly fitted or top-dose-only effect, or another doubt; inactive = no such curve, though single readings can be large; an effect the other way counts as inactive or inconclusive.

Our source for the Potency and outcome values is PubChem BioAssay (NCATS).

Sequence of Calcium and integrin-binding protein 1 (Homo sapiens) (Q99828 whole entry, looked up): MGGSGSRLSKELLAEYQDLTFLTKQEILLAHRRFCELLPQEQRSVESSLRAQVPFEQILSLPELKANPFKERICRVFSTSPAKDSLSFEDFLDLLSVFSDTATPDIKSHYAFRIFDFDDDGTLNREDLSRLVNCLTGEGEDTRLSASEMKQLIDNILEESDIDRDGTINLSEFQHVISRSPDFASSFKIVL
Sequence of Protein phosphatase 1D (Homo sapiens) (O15297 whole entry, looked up): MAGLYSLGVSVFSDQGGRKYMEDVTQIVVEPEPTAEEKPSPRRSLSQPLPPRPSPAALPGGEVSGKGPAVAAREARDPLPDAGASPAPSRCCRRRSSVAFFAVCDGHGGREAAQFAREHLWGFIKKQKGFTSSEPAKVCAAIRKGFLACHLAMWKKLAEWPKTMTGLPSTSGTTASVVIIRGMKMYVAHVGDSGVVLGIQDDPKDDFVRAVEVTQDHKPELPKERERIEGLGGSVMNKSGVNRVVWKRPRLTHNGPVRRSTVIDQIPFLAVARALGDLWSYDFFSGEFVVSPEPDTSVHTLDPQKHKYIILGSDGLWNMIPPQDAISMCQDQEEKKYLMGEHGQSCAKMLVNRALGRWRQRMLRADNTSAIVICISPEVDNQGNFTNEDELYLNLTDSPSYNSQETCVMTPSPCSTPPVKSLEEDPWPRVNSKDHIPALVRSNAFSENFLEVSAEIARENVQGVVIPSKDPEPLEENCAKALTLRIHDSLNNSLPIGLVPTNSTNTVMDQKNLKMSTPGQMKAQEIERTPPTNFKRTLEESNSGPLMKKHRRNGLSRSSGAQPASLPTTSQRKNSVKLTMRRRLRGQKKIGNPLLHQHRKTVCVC

On to `CCOC(=O)c1ccc(C#Cc2ccc3c(c2)C(C)(C)CCS3)nc1`, for which the Potency result in experiment [1], in experiment [2] and in experiment [5] was “inactive” each time. In addition, the call in experiment [3] and in experiment [4] was inactive.

Consider `CC(C)C1CCC(C(=O)N[C@H](Cc2ccccc2)C(=O)O)CC1` (some centres undefined), for which the Potency result in experiment [1], in experiment [2] and in experiment [5] was “inactive” throughout. Also, the outcome in experiment [3], in experiment [4] and in experiment [6] was inactive.

Regarding `COCCCOc1cc(C[C@@H](C[C@H](N)[C@@H](O)C[C@H](C(=O)NCC(C)(C)C(N)=O)C(C)C)C(C)C)ccc1OC`, the Potency result in experiment [1], in experiment [2] and in experiment [5] was “inactive” throughout. For the same compound, the outcome in experiment [3] and in experiment [4] was inactive.

As to `CC(C)(C)NC(=O)[C@H]1CC[C@H]2[C@@H]3CC[C@H]4NC(=O)C=C[C@]4(C)[C@H]3CC[C@]12C`, the Potency entry in experiment [1], in experiment [2] and in experiment [5] was “inactive” throughout. The call in experiment [3], in experiment [4] and in experiment [6] was inactive.

As to `CCOC(=O)[C@H](CCc1ccccc1)N[C@H]1CS[C@H](c2cccs2)CN(CC(=O)O)C1=O`, the Potency entry in experiment [1], in experiment [2] and in experiment [5] was “inactive” in each case. The compound was called inactive in experiment [3] and in experiment [4].

`CC[C@H](NC(C)C)[C@H](O)c1ccc(O)c2[nH]c(=O)ccc12`: the Potency entry in experiment [1], in experiment [2] and in experiment [5] was “inactive” in each case. Also, the compound was called inactive in experiment [3] and in experiment [4].

For `NCCCC(O)(P(=O)(O)O)P(=O)(O)O`, the Potency result in experiment [1], in experiment [2] and in experiment [5] was “inactive” in each case. In addition, the outcome in experiment [3] and in experiment [4] was inactive.

Turning to `NC(=O)c1cccnc1`, the Potency result in experiment [1], in experiment [2] and in experiment [5] was “inactive” each time. Moreover, the call in experiment [3] and in experiment [4] was inactive.

Consider `CCc1cc(C(N)=S)ccn1`, for which the Potency result in experiment [1], in experiment [2] and in experiment [5] was “inactive” each time. In addition, the compound was classed as inactive in experiment [3], in experiment [4] and in experiment [6].

For the compound `CCN[C@H]1C[C@H](C)S(=O)(=O)c2sc(S(N)(=O)=O)cc21`, the Potency entry in experiment [1], in experiment [2] and in experiment [5] was “inactive” each time. Further, the compound was called inactive in experiment [3] and in experiment [4].

For `CCCOc1ccc(C(=O)OCCN(CC)CC)cc1N`, the Potency result in experiment [1], in experiment [2] and in experiment [5] was “inactive” throughout. Further, the compound was classed as inactive in experiment [3] and in experiment [4].

Turning to `CCn1cc(C(=O)O)c(=O)c2cc(F)c(N3CCNCC3)cc21`, the Potency entry in experiment [7], in experiment [8], in experiment [1], in experiment [2] and in experiment [5] was “inactive” throughout. Further, the compound was classed as inactive in experiment [3], in experiment [4] and in experiment [6].

In the case of `CC(C)OC(=O)C(C(=O)OC(C)C)=C1SC=CS1`, the Potency result in experiment [1], in experiment [2] and in experiment [5] was “inactive” throughout. Further, the compound was called inactive in experiment [3], in experiment [4] and in experiment [6].

In the case of `Nc1nc(=S)c2[nH]cnc2[nH]1`, the Potency entry in experiment [7], in experiment [1], in experiment [2] and in experiment [5] was “inactive” throughout. The Potency in experiment [8] is 4.15 µM (active) and 3.3 µM (active). The compound was classed as inactive in experiment [3] and in experiment [4].

On to `NS(=O)(=O)c1cc2c(cc1Cl)NC(C(Cl)Cl)NS2(=O)=O` (centres undefined), for which the Potency entry in experiment [1], in experiment [2] and in experiment [5] was “inactive” throughout. For the same compound, the compound was classed as inactive in experiment [3] and in experiment [4].
